The text below walks through data of PubChem BioAssay AID1032 (The Scripps Research Institute Molecular Screening Center, 2008).

The whole screen tested about 200,000 compounds, of which about 670 (0.34%) were called active. Shown is part of a subset that was picked to be rich in actives. Values without a mark were called inactive. Rule as the data show it: active = activation above about 22%; inactive = the rest.

The target in this test is Peroxisome proliferator-activated receptor gamma (Homo sapiens) (UniProt P37231). Put plainly: agonists of PPARg-SRC-2 recruitment, primary screen, biochemical, HTS (AID 1032).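 Also: 0% = vehicle and 100% = reference agonist.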 To be noted: PPARgamma LBD-SRC-2 recruitment, at 8 µM, active compounds read high.
Chain of Peroxisome proliferator-activated receptor gamma (Homo sapiens) (P37231 whole entry, looked up, the tested form may be a part): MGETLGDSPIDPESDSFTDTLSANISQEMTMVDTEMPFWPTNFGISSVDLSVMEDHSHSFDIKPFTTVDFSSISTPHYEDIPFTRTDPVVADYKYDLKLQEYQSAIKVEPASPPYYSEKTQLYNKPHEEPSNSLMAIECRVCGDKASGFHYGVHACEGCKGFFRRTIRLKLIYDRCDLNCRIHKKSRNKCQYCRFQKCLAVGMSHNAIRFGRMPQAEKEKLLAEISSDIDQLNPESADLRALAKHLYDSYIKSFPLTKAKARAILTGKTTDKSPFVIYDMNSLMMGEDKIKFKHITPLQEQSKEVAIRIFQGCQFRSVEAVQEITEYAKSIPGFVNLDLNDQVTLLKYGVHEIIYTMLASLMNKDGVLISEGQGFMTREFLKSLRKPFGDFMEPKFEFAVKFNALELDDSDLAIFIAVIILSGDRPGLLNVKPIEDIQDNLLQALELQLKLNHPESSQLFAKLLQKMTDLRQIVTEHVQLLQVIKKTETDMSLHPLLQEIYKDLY
As for `Cc1cc(C)nc(NC(=O)c2cccc([N+](=O)[O-])c2)c1`, the activation was -5.12%.
The same measure for `CCc1c(-c2ccccc2)nc(N)c(C#N)c1-c1cccs1`: 23.2% (active); for `CC1CCN(C(=S)NC2CC3CCC2C3)CC1` (configuration not stated): -1.7%.
Next, `N#Cc1ccc(-c2ccc(F)cc2)nc1Sc1ccccc1`: 3.38%.
The same measure for `N#Cc1c(N)nc2c(c1N)CC(C(F)(F)F)O2` (configuration not stated): 2.19%; for `Cc1cccc(OCc2nnc(SCC(=O)N3CCN(C(=O)c4ccco4)CC3)n2C)c1C`: 4.26%; for `COc1cc2c(cc1OC)C(Nc1ccc(S(N)(=O)=O)cc1)=NC(C)(C)C2`: 77.9% (active).
In the case of `Cc1c(Cc2ccccc2)c(=O)oc2cc(OCC(N)=O)ccc12`, the activation was 4.43%.
The same measure for `Cc1cccc(NC(=O)Cn2c(=O)n(Cc3ccccc3)c(=O)c3c(C)c(C)sc32)c1`: 3.34%; for `O=C(Cc1ccccc1)N1CCN(S(=O)(=O)c2ccc([N+](=O)[O-])cc2)CC1`: 7.91%; for `NC(=O)CSc1oc(-c2cccs2)nc1S(=O)(=O)c1ccccc1`: 36.9% (active).
Take `O=C(CSCc1cccs1)N1CCCC1`: the activation is -3.94%.
Next, `Cc1ccc(CNC(=O)CC2Sc3ccccc3NC2=O)cc1` (configuration not stated): 0.66%; `CC(C(=O)N=Nc1c(O)n(C)c2ccc(Br)cc12)n1cnc2ccccc2c1=O` (configuration not stated): 2.86%.
The same measure for `O=C(Nc1ccccc1F)c1ccc(Cn2cc(Br)cn2)cc1`: -1.02%; for `COCC(=O)Nc1ccc(Br)cc1`: 0.8%; for `Cc1cc(C(F)(F)F)n2ncc(-c3ccccc3)c2n1`: 6.32%.
For the compound `CSc1nc(N)c(C#N)c(-c2ccccc2Cl)c1C#N`, the activation was -6.37%.
Take `CC(C)CNC(=O)COC(=O)c1ccccc1OCC(=O)Nc1ccc(Br)cc1`: the activation is 23.8% (active).
Take `CCCC/S(C)=N/S(=O)(=O)c1ccc(C)cc1` (configuration not stated): the activation was 4.28%.
The same measure for `NC(=NC(=O)c1ccccc1)N1CCOCC1`: 11.2%.
Next, `NS(=O)(=O)c1ccc(CCNC(=S)Nc2ccc(S(N)(=O)=O)cc2)cc1`: 4.85%; `O=C(Cn1cc(C(=O)c2cccs2)c2ccccc21)NCc1cccs1`: -4.53%; `O=C(Oc1ccccc1)Oc1ccc2c(c1)oc(=O)c1ccccc12`: 48.7% (active).
Consider `CN1CCN(CCC(=O)N/N=C/C=C2\N(C)c3ccccc3C2(C)C)CC1`, for which the activation was 10%.
Next, `COC(=O)Cn1cc(C(=O)c2cccs2)c2ccccc21`: 25.2% (active); `Cc1cccc2cc(CN(Cc3cccs3)C(c3nnnn3C3CCCC3)C(C)C)c(=O)[nH]c12` (configuration not stated): 2.09%.
Next, `COc1cc(C(=S)N2CCOCC2)ccc1O`: 5.98%; `COc1cc2c(cc1O)C(SC)=NC(C)(C)C2`: 1.5%; `Cc1scc(C(=O)NNC(=S)NCc2ccccc2)c1C`: -7.7%.
In the case of `CN(C)c1nccc(NCc2ccccc2)c1C#N`, the activation is 9.56%.
The same measure for `CC(C)CN1CCNC(=O)C1CC(=O)N(C)CC1CCOCC1` (configuration not stated): -4.08%; for `CCN(/N=C/c1ccc(N(C)C)cc1)c1nc2ccccc2[nH]1`: 23% (active); for `N#Cc1ccsc1NC(=O)CN1CCN(S(=O)(=O)c2cc(Cl)ccc2Cl)CC1`: 0.56%.
Next, `O=C(N/N=C/c1ccc2c(c1)OCO2)C(=O)N1CCCC1`: -5.72%; `Cc1ccccc1-c1n[nH]c(=S)n1C`: 7.57%.
Next, `O=C(CNS(=O)(=O)c1ccccc1)NCC(=O)OCc1ccccc1F`: -5.13%.
As for `COCCNC(=O)Cn1cc(C(=O)c2cccs2)c2ccccc21`, the activation is -7.11%.
The same measure for `C=C(C)C1CC=C(C)/C(=N/NC(=O)CCCNc2cccc(C)c2)C1` (configuration not stated): 3.8%; for `Cc1ccc(-c2cc(C(=O)NCc3cn(C)nc3C)c3cc(Br)ccc3n2)cc1`: 37% (active); for `Cc1cc(NC(=O)CSc2nnc(Nc3ccccc3F)s2)no1`: 0.38%.
The same measure for `O=C(C1CCCO1)N1CCN(C(=S)Nc2cccc(Cl)c2)CC1` (configuration not stated): -4.23%; for `O=C(NNc1ccccc1Cl)C(O)(c1cccc(C(F)(F)F)c1)c1cccc(C(F)(F)F)c1`: 17.2%.
Next, `CC(=O)NC(Cc1ccc(F)c(F)c1)C(=O)NC1CCN(C(=O)c2ccc(C)cc2)CC1` (configuration not stated): -0.89%; `Cc1nccn1CCC1CCCCN1C(=O)CCc1nnc(-c2ccsc2)o1` (configuration not stated): -4.68%; `Cc1ccc(NC(=O)c2ccc(S(=O)(=O)NCC3CCCO3)cc2)cc1C` (configuration not stated): -6.15%.
Consider `COc1ccc(OCc2n[nH]c(=S)n2N)cc1`, for which the activation is 4.69%.
Turning to `CC(=O)Nc1ccc(S(=O)(=O)NC(C)C(=O)OCC(=O)NC2CCCC2)cc1` (configuration not stated), the activation was -3.44%.
As to `Cc1ccccc1Cn1nc(C)c(NC(=O)C(F)(F)F)c1C`, the activation is -0.15%.
Consider `CN1CCN(S(=O)(=O)c2ccc(NC(=S)NC(=O)C3CC3)cc2)CC1`, for which the activation is 5.04%.
Next, `O=C(CSc1c2c(nc3ccc(Cl)cc13)CCCC2)NCc1ccco1`: 30.9% (active).
For `CCCOc1ccc(N/C=C/C(=O)C(C)(C)C)cc1`, the activation was -1.64%.
Regarding `Cc1ccc2nc(-c3cccc(Br)c3)cc(C(=O)Nn3cnnc3)c2c1`, the activation was -0.43%.
Next, `CCC(CC)C(=O)Nc1ccc(S(=O)(=O)Nc2nccs2)cc1`: -6.57%; `CC(=O)N/N=C(\C)c1ccc(Br)cc1Br`: -4.44%; `CCSc1ccccc1C(=O)Nc1ccc2c(c1)OCO2`: 2.54%.
With `COc1cccc(/C=C2\SC(=N)N(c3ccc(F)cc3)C2=O)c1`, the activation was 3.36%.
The same measure for `Cc1n[nH]c(=O)nc1N/N=C/c1cccs1`: 3.35%.
The same measure for `C/C(=N\Nc1ccc([N+](=O)[O-])cc1)c1ccc(-n2nncc2C(C)(C)C)cc1`: -9.74%.
The same measure for `Cc1nc(-c2ccccc2)sc1-c1nc(-c2ccccc2)ncc1S(=O)(=O)c1ccccc1`: 30% (active); for `COc1cccc(-n2c(=O)c3c(C)c(C(=O)N(C)C)sc3n(CC(=O)NCCc3ccc(OC)c(OC)c3)c2=O)c1`: 9.15%.
Regarding `COc1ccc(OC)c(C(=O)CSc2nnc(-c3cccs3)o2)c1`, the activation was 10.1%.
